Source: PubChem BioAssay
Compounds with a hit are over-represented: about 19% of the library has one in this group of screens.
TDP1 cell CPT: qHTS for Inhibitors of human tyrosyl-DNA phosphodiesterase 1 (TDP1): qHTS in cells in presence of CPT; chicken DT40 Tdp1-/-;hTDP1 cells + 20 nM CPT, ATP luminescence, 48 h; Potency, µM (top dose mostly 46.2 µM), for inactives: at the highest dose activity change, negative = growth inhibition, most hits filed as inhibitors; hit rate 12% among 420,000; AID 686979, 2013; also: potency is read from the fitted curve at half-maximal effect; % is scaled to controls: 0 for no effect and ±100 for the full control effect; nearly all actives have a fitted effect of over 55% in size
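Chicken DT40 Tdp1-/- cells complemented with human TDP1, 400 cells/well, exposed to compounds plus 20 nM camptothecin for at least 48 h at 37 C; viability read as ATP content by CellTiter-Glo luminescence.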
MCF10A rerep: A quantitative high throughput screen for small molecules that induce DNA re-replication in MCF 10a normal breast cells; MCF 10A DNA re-replication, Hoechst nuclear intensity, 48 h; Potency, µM (doses to about 46.1 µM), without a hit: at the highest dose activity, positive = re-replication, usual class: activators; hit rate 2.9% among 350,000; AID 624296, 2012; also: potency is read from the fitted curve at half-maximal effect; % of control where 0% means no effect; nearly all actives have a fitted effect of over 50% in size
TDP1 cell noCPT: qHTS for Inhibitors of human tyrosyl-DNA phosphodiesterase 1 (TDP1): qHTS in cells in absence of CPT. DT40 Tdp1-/- hTDP1 cells, no CPT, ATP luminescence, 48 h. Potency, µM (titrated, usually from 46.2 µM), without a hit: top-dose activity change, negative = growth inhibition, most hits filed as inhibitors. hit rate 15% among 420,000. AID 686978, 2013; also: potency is read from the fitted curve at half-maximal effect; % is scaled to controls: 0 for no effect and ±100 for the full control effect; nearly all actives have a fitted effect of over 55% in size
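DT40 Tdp1-/-;hTDP1 cells, no CPT (DMSO vehicle only), 400 cells/well; compounds pin-transferred; ≥48 hr, 37 °C; CellTiter-Glo 30 min RT dark, luminescence read.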
BCR signal inh: qHTS Assay to Find Inhibitors of Chronic Active B-Cell Receptor Signaling. Potency, µM (top dose mostly 46.1 µM), for the others: top-dose activity change, negative = inhibition, most hits filed as inhibitors. ABC-DLBCL IkBa-CBG/CBR reporter, luminescence ratio, 4 h. hit rate 0.05% among 340,000; active = well fitted inhibition curve with a large enough effect in the signal ratio, with a control signal flat, not every such curve was filed as active; inconclusive = small, poorly fitted or top-dose-only effect, or effect the other way, or a change in a side signal; the % refers to the signal ratio;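 also: potency is read from the fitted curve at half-maximal effect; plate controls were basal doxycycline-induced cells for no effect and cells given 10 µM MG132 for full effect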
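Concentration-response series (up to 46 uM) were applied to TMD8 dual-reporter cells for 4 h at 37C with doxycycline. Green/red ratio, after filter-overlap correction, defined %Activity; red signal alone was normalised to basal cells and zero luminescence.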
IL1B secr inh: qHTS for Inhibitors of Inflammasome Signaling: IL-1-beta AlphaLISA Primary Screen; THP-1 LPS/ATP IL-1B secretion, AlphaLISA, 16 h; stronger effect = lower value; hit rate 4.7% among 360,000; activity change, % at 57.5 µM; in the data active = activity change below about -50%; inconclusive = mostly about -30% to -49%; also: % is scaled to controls: 0 for no effect and ±100 for the full control effect
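Secreted IL-1B measured by AlphaLISA bead assay after 16 h compound exposure of THP-1 cells; compounds (final up to 57.5 uM) added 1 h before LPS (250 ng/mL) and ATP (1.25 mM) stimulation; lower signal means less secretion.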
SW480 rereplic: A quantitative high throughput screen for small molecules that induce DNA re-replication in SW480 colon adenocarcinoma cells | SW480 DNA re-replication, Hoechst DNA content imaging, 48 h | Potency, µM (top dose mostly 46.1 µM), for inactives: at the top dose re-replication activation, hits mostly activators | hit rate 1.8% among 340,000 | AID 624297, 2012; also: potency is read from the fitted curve at half-maximal effect; % of control where 0% means no effect; nearly all actives have a fitted effect of over 55% in size
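Cells (250 per well) received 23 nL compound or DMSO by pin tool and were kept 48 hr at 37 C, 5% CO2. Nuclei were then stained with Hoechst for 40 min and scanned for DNA content.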
* hit, by the source's call; i = inactive; ? = inconclusive; nt = no result shown; [ ] = another dose, or the depositor's remark. Unless noted, calls follow the shape of the dose curve; as a rule, active = well fitted curve in the direction sought with a large enough effect; inconclusive = small, poorly fitted or top-dose-only effect, or another doubt; inactive = no such curve, though single readings can be large; an effect the other way counts as inactive or inconclusive.

SMILES	TDP1 cell CPT	MCF10A rerep	TDP1 cell noCPT	BCR signal inh	IL1B secr inh	SW480 rereplic
COc1ccc2c(CNCCc3cccs3)c(C(=O)O)n(Cc3ccccc3C)c2c1	8.2µM*	nt	5.2µM*	nt	nt	nt
O=C(NCCc1nnc2ccc(NCCCN3CCOCC3)nn12)c1ccccc1	-2%	-4%	-4%	1%	i	-31%
COC(=O)c1ccc([C@H]2C=C(C(=O)O)O[C@@H](OCc3ccc(CO)cc3)C2)cc1	9%	4%	18%	1%	7	-5%[9.22 µM]
C[C@@H]1CN(Cc2ccc3c(c2)CN(Cc2cccn2-c2cccnc2)CCO3)C[C@H](C)O1	-2%[9.04 µM]	nt	15µM*	nt	nt	nt
COc1ccc2[nH]cc(CCNc3ncncc3-c3ccccc3C(F)(F)F)c2c1	16µM*	nt	?	nt	nt	nt
COc1ccc(NC(=S)N(CCN(C)C)C(C)c2ccco2)cc1Cl (configuration not stated)	-26%	29%	16µM*	-1%	-1	-15%
O=C(CNCc1ccccn1)N1CCc2ccccc2C1	1%	-3%	-10%	?	4	-7%
COc1ccccc1-c1ccnc(-n2ncc(C(=O)N3CCN(C4CCCC4)CC3)c2-c2ccco2)n1	5%[9.04 µM]	nt	-16%	nt	nt	nt
O=C(NC1CCCCC1)C(c1ccc(F)cc1)N(Cc1ccccc1)C(=O)CN1C(=O)c2ccccc2S1(=O)=O (configuration not stated)	21µM*	?	21µM*	0%	21	?
COc1ccc(/C=C\C(=O)NCC(=O)N/N=C/c2cccc(OC)c2O)cc1	5.8µM*	4%	2.6µM*	-13%	68	?
COc1cccc(C(=O)N2CCN(Cc3cc(Br)ccc3OC)CC2)c1	?	-3%	?	?	-51*	1%
Cc1ccc(NC(=O)c2c(O)c3ccccc3n(C)c2=O)nc1	?	9%	21µM*	?	28	7%
CC(=O)O[C@]1(C(C)=O)CCC2C3C=C(C)C4=CC(=O)CC[C@]4(C)C3CC[C@@]21C (some centres not stated)	23µM*	5%	16µM*	0%	?	40%
CCN(CC(=O)Nc1cccc(OC)c1)c1ncnc2sc(C)c(C)c12	21µM*	-57%	21µM*	?	-22	-140%
COc1ccc(C)cc1NC(=O)Cc1c(C(=O)O)c(C)cn1C	9%	nt	-2%	3%	nt	nt
CC(C)N(C)Cc1nnnn1CC(=O)N(C)Cc1ccc(F)cc1	15%	4%	-22%	-3%	-4	9%
O=C(c1ccc(Cl)s1)N1CCN(c2ncccn2)CC1	-26%	-3%	?	8%	-2	?
Cc1nc2cc(NCc3ccccc3O)ccc2n1Cc1ccccc1	?	13%[9.22 µM]	?	?	-54*	10%
COc1ccc(CCNC(=O)CCc2c(C)nc3cc(-c4cccc(F)c4)nn3c2C)cc1OC	8.2µM*	nt	8.2µM*	nt	nt	nt
CC1(C(=O)Nc2cccc3cccnc23)CCN1Cc1ccccc1OC(F)F (configuration not stated)	?	nt	15µM*	nt	-9	nt
O=C(Cc1csc(-c2ccccc2)n1)NCc1ccc(F)cc1	4%	7%	-13%	12%	2	-4%
CCc1ccc(N2CC(c3nnc(NC(=O)c4ccco4)s3)CC2=O)cc1 (configuration not stated)	-10%	nt	-10%	nt	nt	nt
Cc1ccc(-c2nn3c(C)nnc3c3ccccc23)cc1S(=O)(=O)N(C)CCO	?	?	?	?	2	-7%
Cc1ccc(-c2nc3cccnc3s2)cc1NS(=O)(=O)c1ccc2c(c1)CCCC2	-20%	?	?	?	-15	-8%
O=c1c2sc3ccccc3c2n(Cc2ccccc2F)c(=O)n1-c1ccccc1Cl	21µM*	nt	9.2µM*	nt	nt	nt
SMILES	TDP1 cell CPT	MCF10A rerep	TDP1 cell noCPT	BCR signal inh	IL1B secr inh	SW480 rereplic
Cn1cnc([N+](=O)[O-])c1S(=O)(=O)c1cccc(Cl)c1	1.8µM*	3.7µM*	2.3µM*	?	?	5.8µM*
Cc1ccc(NC(=O)CSCC(=O)OC(C)C(=O)Nc2ccc(S(N)(=O)=O)cc2)c(C)c1 (configuration not stated)	1%	-6%	-13%	-3%	39	-1%
COC(=O)CCCN1C(=O)NC(c2ccc(-c3ccccc3)cc2)C(C(=O)OCc2ccccc2)=C1C (configuration not stated)	?	?	?	0%	-9	24%[9.22 µM]
c1ccc(-c2nc3nonc3nc2-c2ccccc2)cc1	21µM*	?	13µM*	2%	23	?
CCC(=O)N1CCc2cc(S(=O)(=O)N3CCN(c4ccccc4)CC3)ccc21	-9%	15%	5%	2%	2	-2%
Cc1ccc(C(=O)n2nc(C#N)c(C#N)c2N)cc1	3%	-6%	2%	8%	30	3%
CCOc1ncccc1C(=O)OCC(=O)c1cccc(Br)c1	-6%	1%	-12%	?	3	1%
Cc1cc(C)c(C)c(C(=O)CSc2nnc(-c3ccc4[nH]c(C)c(C)c4c3)o2)c1C	?	13µM*	?	13%	?	?
CCc1ccccc1Nc1nn2c(=O)c3ccc(C(=O)NC4CCCCC4)cc3nc2s1	10µM*	nt	13µM*	nt	nt	nt
CC(=O)Nc1ccc(S(=O)(=O)NCCC(=O)NCc2ccco2)cc1	-5%	nt	-4%	nt	5	nt
Nc1ccc(-c2cc(-c3cccc(N)c3)nc(-c3ccccc3)n2)cc1	22%	16µM*	-28%	?	10	?
Cc1onc(-c2ccccc2)c1C(=O)N(Cc1ccccc1)C(C)C	?	9%	26µM*	10%	23	7%
Cc1ccccc1NC(=S)C1=C(O)c2sccc2N(C)S1(=O)=O	?	2%	?	?	35	-11%
COc1cccc(N2[C@@H](CC(C)=O)c3cc(C(F)(F)F)ccc3S2(=O)=O)c1	?	13%	?	nt	-27	-13%[9.22 µM]
O=C(c1ccc(Cl)c(S(=O)(=O)N2CCCCCC2)c1)N1CCN(c2ccccc2O)CC1	?	18%	?	8%	-68*	-6%
COc1ccc(NC(=O)c2cc3ccccn3n2)cc1	-13%	10%	-6%	?	13	-4%
